Bioassay records as filed in PubChem BioAssay.
This is a sample that favours compounds with a hit; in the whole collection about 18% have one here.
PLK1 PBD block = qHTS for Inhibitors of PLK1-PDB (polo-like kinase 1 - polo-box domain): Primary Screen. Plk1 PBD binding of FITC phosphopeptide, fluorescence polarization. Potency, µM, for inactives: max response, negative = inhibition, most hits filed as inhibitors. 360,000 tested, 2.8% active; also: series mostly up to about 57 µM; nearly all actives have a fitted effect of over 65% in size
Target sequence (P53350 whole entry, looked up, the tested form may be a part): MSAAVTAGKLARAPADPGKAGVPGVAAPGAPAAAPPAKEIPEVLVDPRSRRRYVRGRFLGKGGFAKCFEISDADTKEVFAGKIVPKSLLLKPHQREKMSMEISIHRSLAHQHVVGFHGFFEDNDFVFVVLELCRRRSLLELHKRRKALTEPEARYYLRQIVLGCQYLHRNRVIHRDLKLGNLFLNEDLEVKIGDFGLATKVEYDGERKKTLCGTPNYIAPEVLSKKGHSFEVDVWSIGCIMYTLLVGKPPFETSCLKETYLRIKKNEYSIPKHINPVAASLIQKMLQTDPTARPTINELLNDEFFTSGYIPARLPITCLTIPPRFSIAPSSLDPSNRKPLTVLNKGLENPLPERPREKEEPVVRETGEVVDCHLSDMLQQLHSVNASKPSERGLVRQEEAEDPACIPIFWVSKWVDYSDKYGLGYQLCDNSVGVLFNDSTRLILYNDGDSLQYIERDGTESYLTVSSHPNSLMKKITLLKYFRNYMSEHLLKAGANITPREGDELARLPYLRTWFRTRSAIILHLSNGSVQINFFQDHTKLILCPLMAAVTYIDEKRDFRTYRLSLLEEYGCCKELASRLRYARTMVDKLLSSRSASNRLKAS
TDP1 block = qHTS Assay for Inhibitors of Tyrosyl-DNA Phosphodiesterase (TDP1); Tyrosyl-DNA phosphodiesterase 1 (Homo sapiens), Q9NUW8; recombinant TDP1, AlphaScreen DNA substrate cleavage; Potency, µM (series often up to 130 µM), for the others: top-dose activity change, negative = inhibition, actives largely listed as inhibitors; 350,000 tested, 0.28% active; also: nearly all actives have a fitted effect of over 40% in size
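Tdp1 1 nM final; 15 min RT w/ cpd; substrate 15 nM, 5 min; beads 10 ug/ml, 10 min; AlphaScreen read. Neg ctrl: no enzyme.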
KAT2A inh = qHTS Assay for Inhibitors of GCN5L2. Histone acetyltransferase KAT2A (Homo sapiens), Q92830. GCN5L2 HAT assay, ThioGlo1 CoA-SH fluorescence. Potency, µM (highest dose often 58.9 µM), for the others: top-dose activity change, negative = inhibition, actives largely listed as inhibitors. 390,000 tested, 0.21% active
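qHTS, 1536-well. 20nM enzyme, pH 7.5 HEPES/EDTA/Tween-20 buffer; 15 min compound preinc., RT. Start: 75uM H3(1-25), 70uM AcCoA, 50uM ThioGlo1. Read Ex340/Em540 at t=0 (autofluorescence flag) and t=20 min.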
VDR inh = Inhibitors of the vitamin D receptor (VDR): qHTS; Potency, µM, without a hit: max response, negative = inhibition, usual class: inhibitors; VDR-SRC2-3 peptide fluorescence polarization, 2 h; AID 504847, 2011; Vitamin D3 receptor (Homo sapiens), P11473; 400,000 tested, 0.93% active
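Inhibition of the VDR/SRC2-3 peptide interaction is quantified by fluorescence polarization. Compounds (23 nl, pintool) incubate with the reagents for 2 hours at ambient room temperature.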
TDP1 cell CPT = qHTS for Inhibitors of human tyrosyl-DNA phosphodiesterase 1 (TDP1): qHTS in cells in presence of CPT. chicken DT40 Tdp1-/-;hTDP1 cells + 20 nM CPT, ATP luminescence, 48 h. Potency, µM (titrated, usually from 46.2 µM), for inactives: at the top dose activity change, negative = growth inhibition, most hits filed as inhibitors. 420,000 tested, 12% active; also: nearly all actives have a fitted effect of over 55% in size
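Chicken DT40 Tdp1-/- cells stably complemented with human TDP1 were seeded at 400 cells/well in medium containing 20 nM camptothecin, exposed to pin-transferred compounds, and grown at 37 °C for at least 48 hr. Viability was read as ATP luminescence.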
TDP1 cell noCPT = qHTS for Inhibitors of human tyrosyl-DNA phosphodiesterase 1 (TDP1): qHTS in cells in absence of CPT | AID 686978, 2013 | Potency, µM (highest dose often 46.2 µM), for the others: at the top dose activity change, negative = growth inhibition, usual class: inhibitors | DT40 Tdp1-/- hTDP1 cells, no CPT, ATP luminescence, 48 h | 420,000 tested, 15% active; also: nearly all actives have a fitted effect of over 55% in size
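Compound effects on proliferation are scored in DT40 Tdp1-/-;hTDP1 cells in the absence of CPT. ATP levels (CellTiter-Glo luminescence) are recorded after a ≥48 hr, 37 °C incubation.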
* marks the source's active call; other numbers are inactive results; ? = inconclusive; . = not tested or not shown; [ ] = dose if it differs, or a comment. Calls follow the shape of the dose curve; as a rule, active = well fitted curve in the direction sought with a large enough effect; inconclusive = small, poorly fitted or top-dose-only effect, or another doubt; inactive = no such curve, though single readings can be large; an effect the other way counts as inactive or inconclusive. % is scaled to controls: 0 for no effect and ±100 for the full control effect; potency is read from the fitted curve at half-maximal effect.

SMILES	PLK1 PBD block	TDP1 block	KAT2A inh	VDR inh	TDP1 cell CPT	TDP1 cell noCPT
CC(=O)N1CCc2cc(S(=O)(=O)NCCC(=O)N3CCN(c4ccccn4)CC3)ccc21	1.2%	4.0%	-5.7%	8.5%	-23.2%	?
CC(=O)N1CCc2cc(CNC(=O)Nc3cc(Cl)ccc3C)ccc21	.	6.5%	3.6%	9.1%	-8.2%	-21.8%
COc1ccccc1NC(=O)c1cccc2c(Br)cccc12	-4.7%	.	2.1%	?	-27.7%	?
COc1cc(-c2nnc(SCC(=O)N3CCCC3)o2)cc(OC)c1OC	?	6.3%	-3.5%	0.0%	-9.2%	-2.4%
NC(N)=NS(=O)(=O)c1ccc(NC(=S)NC(=O)c2ccc3c(c2)OCO3)cc1	23.8µM*	0.0%	0.1%	0.8%	-0.3%	0.9%
O=C(NC(c1ccc(-c2ccccc2)cc1)c1cnccn1)C1CCN(Cc2ccc(Cl)c(Cl)c2)CC1 (stereo unspecified)	-10.1%	.	.	.	?	?
Cc1cc(C(=O)COC(=O)c2ccc(O)cc2)c(C)n1CC1CCCO1 (stereo unspecified)	?	0.0%	3.5%	-9.8%	11.4%	-10.3%
Cn1c(=O)c2c(nc3n2CC(O)CN3c2ccc(O)cc2)n(C)c1=O (stereo unspecified)	-6.2%	.	-6.9%	0.2%	7.5%	5.0%
COC(=O)c1[nH]c2ccccc2c1NC(=O)CN1CCN(c2cccc(Cl)c2)CC1	-3.4%	5.1%	?	12.8%	25.9µM*	16.4µM*
Cc1cc(C(=O)CSc2nc3ccccc3c(=O)[nH]2)c(C)n1CC1CCCO1 (stereo unspecified)	1.6%	2.6%	-4.4%	1.7%	13µM*	10.3µM*
CN(C)CCN(Cc1ccc(Cl)cc1)c1ccccn1	-15.1%	2.9%	-5.0%	?	?	?
COc1ccc(/C=C2/SC(=S)N(CCCC(=O)N3CCN(C)CC3)C2=O)cc1	-1.4%	9.8%	-3.7%	2.1%	?	20.6µM*
COC(=O)C1=CN(c2ccc(OC)cc2OC)C(N)=C(C#N)C1c1cccc([N+](=O)[O-])c1 (stereo unspecified)	-3.6%	.	.	.	0.366µM*	0.326µM*
CC(C)N1C/C(=C/c2ccsc2)C(=O)/C(=C/c2ccsc2)C1	-18.0%	5.4%	41.6%	15.8µM*	2.91µM*	5.8µM*
C[C@@H]1C[C@H](Nc2ccccc2)c2ccccc2N1C(=O)c1cccnc1	0.0%	7.2%	-18.6%	10.1%	7.31µM*	4.61µM*
CC(=O)NC(C)c1cc(Cl)c2cccnc2c1O (stereo unspecified)	.	0.3%	0.7%	8.6%	.	.
CCCCN(C(=O)c1cccc(S(=O)(=O)N(C)c2ccc(C)cc2)c1)c1c(N)n(CCCC)c(=O)[nH]c1=O	-2.5%	-0.4%	-3.3%	20.4%	?	-26.1%
COc1cccc(OC)c1C(=O)Nc1ccc(Br)c(C(=O)c2ccccc2)c1	-10.2%	6.9%	-4.5%	-12.2%	?	16.4µM*
COc1ccccc1Cc1c(-c2ccc(OC)c(OC)c2)nc2c(Cl)cc(C(F)(F)F)cn12	6.2%	.	.	.	-26.8%	-27.1%
Cc1ccc(C(=O)N/C(=C\c2ccc(-c3ccccc3[N+](=O)[O-])o2)C(=O)NCCCN2CCOCC2)cc1	26.7µM*	5.2%	-22.6%	?	20.6µM*	?
COc1ccc(NC(=O)C(=O)NCCC2CCCCN2S(=O)(=O)c2ccccc2)cc1 (stereo unspecified)	-11.3%	-0.4%	-5.2%	-10.2%	4.11µM*	2.91µM*
COc1ccccc1CNC(=O)c1oc2ccc3c(c2c1C)C(=O)CC(C)(C)O3	.	-1.0%	-14.8%	5.1%	?	16.4µM*
COc1ccc(S(=O)(=O)N2c3ccccc3OCC2C)cc1 (stereo unspecified)	-6.5%	2.9%	-11.1%	9.3%	0.581µM*	0.82µM*
CC(C)OCCCNC(=O)C1CCC(CNS(=O)(=O)c2ccccc2)CC1 (stereo unspecified)	6.3%	-2.6%	-1.7%	1.3%	-24.4%	-8.5%
COc1ccc(-c2csc(NC(=O)C3=COCCO3)n2)c(OC)c1	-0.4%	.	-14.9%	3.6%	-7.6%	-27.9%
SMILES	PLK1 PBD block	TDP1 block	KAT2A inh	VDR inh	TDP1 cell CPT	TDP1 cell noCPT
COc1ccccc1C(=O)c1cn(CC(=O)Nc2ccccc2F)c2nc(C)ccc2c1=O	.	5.3%	26.2%	9.9%	-2.2%	-19.9%
CC(C)(C)NC(=O)C(c1ccc(O)cc1)N(Cc1ccco1)C(=O)CCC(=O)Nc1ccccn1 (stereo unspecified)	0.6%	10.1%	-5.0%	-10.9%	-19.5%	-0.8%
COCCNc1ncnc2c1ncn2[C@H]1CN(Cc2ccco2)C[C@@H](CO)O1	4.0%	.	.	.	-17.0%	?
CCCCCCCCCCCCCCCC(=O)NC(C)C	.	-3.6%[56.1 µM]	-11.0%	4.5%	8.3%	-0.3%
COc1cc(OC)cc(-c2cc3nc(C)c(CCC(=O)NCCc4cccc(C)c4)c(C)n3n2)c1	.	0.0%	-5.3%	-13.2%	16.4µM*	?
CC(c1nc2ccccc2n1Cc1ccccc1)N1CCCCC1 (stereo unspecified)	-10.8%	.	-0.1%	10.8%	16.4µM*	18.4µM*
CCCCOP(=O)(OCCCC)C(Nc1ccccc1)c1ccc2c(c1)OCO2 (stereo unspecified)	-1.6%	-5.3%	-6.7%	-18.2%	?	13µM*
COc1cc(-c2nnc(SCC(=O)N3c4ccccc4Sc4ccccc43)o2)cc(OC)c1OC	-2.7%	2.5%	-4.3%	5.5%	?	8.2µM*
CCOc1cccc(C(=O)Nc2ccc3ccccc3c2)c1	-4.5%	.	-3.1%	7.3%	25.1%	-23.9%
CS(=O)(=O)Nc1cccc(-c2ccc3ncnc(NC4CCNCC4)c3c2)c1	.	.	-18.2%	-0.5%	-1.2%	-4.9%
O=C1CC(c2nc3ccccc3n2CCCCOc2ccccc2)CN1c1ccccc1Cl (stereo unspecified)	.	5.1%	-14.0%	3.5%	10.3µM*	14.6µM*
CCOC(=O)C1=CCN(S(=O)(=O)c2ccc(C)cc2)C1c1cccc(F)c1 (stereo unspecified)	-4.2%	.	.	.	?	23.1µM*
Cc1cc2c(c(=O)o1)C(C(C)C)C(C#N)=C(N)O2 (stereo unspecified)	-4.0%	2.1%	-3.2%	4.6%	-6.9%	-14.0%
COc1cccc(-c2cnc3c(NC=O)cc(-c4cc(OC)c(OC)c(OC)c4)cn23)c1	-9.7%	.	.	.	?	?
O=C(CCCN1C(=O)/C(=C/c2ccccc2)SC1=S)Nc1cccc(O)c1	-3.8%	2.5%	-14.4%	-0.3%	18.4µM*	23.1µM*
Cc1c(C(=O)c2ccc(Cl)cc2Cl)cnc2cc3c(cc12)OCO3	29.9µM*	4.4%	-10.7%	?	?	?
CS(=O)(=O)N1CCC2(CC1)CN(Cc1nccs1)C2	.	.	-8.1%	-2.1%	8.0%	-5.6%
CCOC(=O)C1=C(C)Nc2ccc(C)cc2S1	?	5.1%	-17.1%	?	?	?
